# Test results taken from PubChem BioAssay.
# A number with no mark means an inactive call. For part of these data: Measured potencies and affinities stand elsewhere. Calls of active or inactive are those of the source. Unless noted, how the calls were made is not given here.
# How the values were obtained:
# [1] = antimalarial activity against Dd2 strain (AID 2302;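 active means growth inhibition above 50% at the single 2 µM test dose, taken to imply half-maximal potency below 2 µM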;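 further: 0% = DMSO untreated growth and 100% = chloroquine plus artemisinin killed control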); conditions: P. falciparum Dd2 in RBCs, LDH growth readout, 72 h; at 2 µM; stronger effect = higher value
# [2] = human hepatoma cell viability loss – ATP luminescence, cytotoxicity control for P. falciparum antimalarial project, primary screen (AID 2303;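 active means inhibition above 50%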;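 further: 0% = DMSO wells and 100% = digitonin-killed cells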); conditions: HepG2 viability, 24-48 h, at 10 µM, stronger effect = higher value
# [3] = target: L-lactate dehydrogenase (Plasmodium falciparum (isolate CDC / Honduras)) (UniProt Q27743); assay: PfLDH activity inhibition – cell lysate, 3D7 strain, counter-screen for P. falciparum growth inhibition project (AID 2304);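 further: 0% = vehicle and 100% = reference inhibitor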; conditions: P. falciparum 3D7 crude extract, LDH APAD/NBT absorbance; at 2 µM; stronger effect = higher value
# Sequence of L-lactate dehydrogenase (Plasmodium falciparum (isolate CDC / Honduras)) (Q27743 whole entry, looked up): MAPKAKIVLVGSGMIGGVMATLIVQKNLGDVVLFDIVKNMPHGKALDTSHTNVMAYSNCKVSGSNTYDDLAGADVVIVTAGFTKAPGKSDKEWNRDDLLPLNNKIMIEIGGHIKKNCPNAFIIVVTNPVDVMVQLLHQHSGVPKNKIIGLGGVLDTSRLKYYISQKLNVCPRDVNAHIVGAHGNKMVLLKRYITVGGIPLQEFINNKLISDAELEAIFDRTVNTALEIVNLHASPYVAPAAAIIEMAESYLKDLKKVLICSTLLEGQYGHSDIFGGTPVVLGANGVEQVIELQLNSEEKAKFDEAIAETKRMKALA
# [4] = inhibition of 3D7 malaria parasite growth – strain 3D7 (AID 2306);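 further: 0% = DMSO wells and 100% = chloroquine plus artemisinin control wells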; conditions: P. falciparum 3D7 erythrocytic growth, LDH absorbance, 72 h; at 2 µM; stronger effect = higher value
# [5] = target: Calcium-dependent protein kinase 1 (Plasmodium falciparum (isolate 3D7)) (UniProt P62344); assay: PfCDPK1 kinase inhibitors, biochemical, TCAMS library (AID 1159585; cut-off not given, nearly all actives have IC50 up to about 0.98 µM;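 further: inhibitors leave more ATP so luminescence rises with inhibition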); conditions: recombinant PfCDPK1, Kinase-Glo ATP depletion luminescence
# Sequence of Calcium-dependent protein kinase 1 (Plasmodium falciparum (isolate 3D7)) (P62344 whole entry, looked up): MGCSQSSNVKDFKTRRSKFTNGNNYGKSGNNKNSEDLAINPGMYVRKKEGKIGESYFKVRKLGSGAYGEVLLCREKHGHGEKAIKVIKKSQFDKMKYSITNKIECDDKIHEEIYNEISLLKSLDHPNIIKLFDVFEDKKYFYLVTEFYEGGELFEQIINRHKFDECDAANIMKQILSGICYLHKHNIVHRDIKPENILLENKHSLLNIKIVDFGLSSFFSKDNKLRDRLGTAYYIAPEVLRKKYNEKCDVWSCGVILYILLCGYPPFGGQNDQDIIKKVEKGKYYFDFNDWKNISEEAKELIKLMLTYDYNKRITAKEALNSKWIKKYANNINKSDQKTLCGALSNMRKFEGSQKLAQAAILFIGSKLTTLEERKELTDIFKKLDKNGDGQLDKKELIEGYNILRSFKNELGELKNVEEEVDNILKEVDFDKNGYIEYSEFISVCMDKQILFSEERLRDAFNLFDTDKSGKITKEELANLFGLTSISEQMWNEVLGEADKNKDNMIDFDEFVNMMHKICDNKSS
# [6] = target: Plasmodium falciparum protein kinase 6 (PK6, PF3D7_1337100) (UniProt Q8IDW1); assay: PfPK6 kinase inhibitors, biochemical, TCAMS library (AID 1159586); conditions: recombinant PfPK6, Kinase-Glo ATP depletion luminescence
# Sequence of Plasmodium falciparum protein kinase 6 (PK6, PF3D7_1337100) (Q8IDW1 1-305): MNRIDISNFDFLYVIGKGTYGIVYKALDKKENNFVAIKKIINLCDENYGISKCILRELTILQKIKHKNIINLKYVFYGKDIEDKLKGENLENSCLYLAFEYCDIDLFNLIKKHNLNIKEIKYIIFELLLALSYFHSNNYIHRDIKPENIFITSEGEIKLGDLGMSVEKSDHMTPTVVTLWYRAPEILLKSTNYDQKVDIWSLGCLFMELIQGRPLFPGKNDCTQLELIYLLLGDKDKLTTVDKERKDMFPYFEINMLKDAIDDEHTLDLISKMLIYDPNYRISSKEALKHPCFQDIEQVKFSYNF
# [7] = target: Protein kinase 7 (PK7), Plasmodium falciparum 3D7 (PF3D7_0213400) (UniProt Q7YTF7); assay: inhibition of Plasmodium PK7 catalytic activity – biochemical, TCAMS antimalarial set, Kinase-Glo luminescence (AID 1159587); conditions: recombinant PfPK7, Kinase-Glo ATP depletion luminescence
# Sequence of Protein kinase 7 (PK7), Plasmodium falciparum 3D7 (PF3D7_0213400) (Q7YTF7 1-343): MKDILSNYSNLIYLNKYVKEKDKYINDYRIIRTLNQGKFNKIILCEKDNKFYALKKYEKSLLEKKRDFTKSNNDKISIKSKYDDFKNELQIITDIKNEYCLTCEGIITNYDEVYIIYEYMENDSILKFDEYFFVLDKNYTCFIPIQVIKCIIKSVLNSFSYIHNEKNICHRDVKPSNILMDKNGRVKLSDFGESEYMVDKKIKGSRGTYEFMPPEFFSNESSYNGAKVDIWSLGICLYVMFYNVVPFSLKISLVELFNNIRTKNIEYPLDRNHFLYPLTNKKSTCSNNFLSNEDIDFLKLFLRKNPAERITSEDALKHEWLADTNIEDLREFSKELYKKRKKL
# [8] = target: Calcium-dependent protein kinase 4 (Plasmodium falciparum (isolate 3D7)) (UniProt Q8IBS5); assay: PfCDPK4 kinase inhibitors, biochemical, TCAMS library (AID 1159588; cut-off not given, nearly all actives have IC50 up to about 0.91 µM); conditions: recombinant PfCDPK4, Kinase-Glo ATP depletion luminescence
# Sequence of Calcium-dependent protein kinase 4 (Plasmodium falciparum (isolate 3D7)) (Q8IBS5 whole entry, looked up): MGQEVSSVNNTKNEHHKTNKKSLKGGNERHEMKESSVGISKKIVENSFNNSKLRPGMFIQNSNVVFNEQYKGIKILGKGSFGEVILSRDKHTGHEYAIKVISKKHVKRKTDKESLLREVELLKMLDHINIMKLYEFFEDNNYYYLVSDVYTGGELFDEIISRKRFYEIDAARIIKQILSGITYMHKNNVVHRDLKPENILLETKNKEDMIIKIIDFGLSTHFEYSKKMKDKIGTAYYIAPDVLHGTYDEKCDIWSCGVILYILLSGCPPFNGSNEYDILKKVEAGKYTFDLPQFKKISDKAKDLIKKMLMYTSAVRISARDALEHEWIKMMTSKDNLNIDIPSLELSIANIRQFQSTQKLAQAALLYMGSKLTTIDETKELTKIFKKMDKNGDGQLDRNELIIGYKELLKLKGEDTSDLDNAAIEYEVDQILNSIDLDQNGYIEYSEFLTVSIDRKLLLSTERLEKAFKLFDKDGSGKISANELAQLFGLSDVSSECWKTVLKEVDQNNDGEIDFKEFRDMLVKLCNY
SMILES,growth inhibition [1],inhibition [2],inhibition [3] [%],growth inhibition [4],outcome [5],outcome [6],outcome [7],outcome [8]
c1ccc(Oc2ccc(Nc3ccnc4cc(-c5csc(CNCCN6CCOCC6)n5)ccc34)cc2)cc1,99% (active),-1%,0,101% (active),inactive,inactive,inactive,inactive
CCNc1cc(C(=O)N[C@@H](Cc2ccccc2)[C@H](O)CNC2CCC(F)(F)CC2)c(F)c(N2CCCCS2(=O)=O)c1,97% (active),-5%,-1,100% (active),inactive,inactive,inactive,inactive
Cc1nc(-c2nc(NCCc3c(C)noc3C)ncc2-c2ccsc2)sc1C,85% (active),12%,-2,87% (active),inactive,inactive,inactive,inactive
O=C(Cc1cnc[nH]1)Nc1cccc(-c2ccc(-c3nc4ccc(F)cc4[nH]3)cc2)c1,84% (active),4%,-7,100% (active),inactive,inactive,inactive,inactive
CCNc1cc(C)nc(Nc2ccc(NC(=O)Cc3ccc(OC)cc3)cc2)n1,47%,30%,-1,101% (active),inactive,inactive,inactive,inactive
Cc1cccc(C(=O)N2CCN(Cc3cccc(NC(=O)c4cccs4)c3)CC2)c1,95% (active),5%,0,95% (active),inactive,inactive,inactive,inactive
COc1ccc(CNCC2CCC(CNCCc3ccccc3)CC2)cc1Cl (stereo not drawn),29%,23%,-2,100% (active),inactive,inactive,inactive,inactive
COc1cc(N(Cc2ccccc2C)S(=O)(=O)Cc2ccccc2[N+](=O)[O-])c(OC)cc1Cl,44%,16%,-2,94% (active),inactive,inactive,inactive,inactive
c1ccc2[nH]c(-c3ccc(-c4ccc(CN5CCCCC5)cc4)s3)nc2c1,69% (active),41%,2,102% (active),inactive,inactive,inactive,inactive
O=C(NCCCCN1CCC(c2ccc3c(c2OCc2ccncc2)CCCC3)CC1)c1ccc(-c2ccc(C(F)(F)F)cc2)cc1,92% (active),96% (active),3,101% (active),inactive,inactive,inactive,inactive
COc1cc(NCCCNCc2cn(S(=O)(=O)c3ccccc3)c3ccccc23)nc2ccccc12,77% (active),36%,4,101% (active),inactive,inactive,inactive,inactive
CCN1CCC(N(Cc2ccc(-c3ccc(C(F)(F)F)cc3)cc2)C(=O)Cn2c(CCc3cccc(F)c3F)cc(=O)c3c2CCCC3)CC1,96% (active),55% (active),0,100% (active),inactive,inactive,inactive,inactive
C[C@@H](N)C#Cc1cc2c(Nc3ccc(OCc4cccc(F)c4)c(Cl)c3)ncnc2s1,23%,17%,-5,89% (active),inactive,inactive,inactive,inactive
CC(C)[C@H](NC(=O)c1ccc(O)c(-c2ccc(Cl)c(Cl)c2)c1)C(=O)NCCN1CCOCC1,44%,-4%,-1,95% (active),inactive,inactive,inactive,inactive
CCc1cc(N2CCN(c3ccccc3F)CC2)nc(SCc2ccc(C(=O)NC3CC3)o2)n1,94% (active),9%,1,90% (active),inactive,inactive,inactive,inactive
Cc1[nH]c(C)c(-c2ccc(OCc3ccc(F)cc3)cc2)c(=O)c1Cl,96% (active),-10%,-1,95% (active),inactive,inactive,inactive,inactive
OCC1CCN(Cc2ccc(-c3cccc(-c4nc5ccc(F)cc5[nH]4)c3)cc2)CC1,25%,14%,-3,100% (active),inactive,inactive,inactive,inactive
O=C(NCC1CCN(CC2CCCCC2)C1)c1cc(-c2cccc(C(F)(F)F)c2)cs1 (stereo not drawn),21%,47%,-3,96% (active),inactive,inactive,inactive,inactive

SMILES,growth inhibition [1],inhibition [2],inhibition [3] [%],growth inhibition [4],outcome [5],outcome [6],outcome [7],outcome [8]
N#Cc1cccc(-c2cnc(N)c(-c3nc4ccc(S(N)(=O)=O)cc4[nH]3)c2)c1,99% (active),16%,-5,100% (active),inactive,inactive,inactive,inactive
COc1ccc(Cl)cc1N1CCN(CCCNC(=O)c2ccc(-c3nc4ccc(C(F)(F)F)cc4[nH]3)c(C)c2)CC1,14%,6%,-2,95% (active),inactive,inactive,inactive,inactive
CCNC(=O)c1cc(S(=O)(=O)N2CCN(c3ccccn3)CC2)cs1,94% (active),7%,1,97% (active),inactive,inactive,inactive,inactive
CCOc1cc(NC(=O)Nc2ccnc3ccccc23)cc(OC)c1,73% (active),-7%,3,98% (active),inactive,inactive,inactive,inactive
CC1Cc2ccccc2N1CC(=O)Nc1cc(C(F)(F)F)ccc1-n1cncn1 (stereo not drawn),97% (active),17%,1,97% (active),inactive,inactive,inactive,inactive
COc1ccc2nccc([C@@H](O)CN3CCC(NCc4ccc(OC)c(NC(C)=O)c4)CC3)c2c1,0%,-5%,-4,90% (active),inactive,inactive,inactive,inactive
Cc1cc(C2CCN(CCCCNC(=O)c3ccc(-c4ccc(C(F)(F)F)cc4)cc3)CC2)c(C)cc1OCC#N,58% (active),40%,3,100% (active),inactive,inactive,inactive,inactive
CCCN(CCC)C(=O)c1cc(C(=O)N[C@@H](Cc2ccccc2)[C@H](O)CNC2CC2)cc(N2CCCCS2(=O)=O)c1,98% (active),-3%,0,100% (active),inactive,inactive,inactive,inactive
COc1cc(F)c2nccc([C@@H](O)CN3CC[C@@H](NC(=O)OCc4ccccc4)[C@@H](F)C3)c2c1,100% (active),44%,2,99% (active),inactive,inactive,inactive,inactive
CCc1cc(=O)[nH]c(-n2nc(C)cc2NC(=O)CC(c2ccccc2)c2ccccc2)n1,75% (active),37%,4,92% (active),inactive,inactive,inactive,inactive
N#Cc1ccc(CN2CCC(Oc3ccc(NC(=O)c4cccs4)cc3Cl)CC2)cc1,96% (active),26%,-1,95% (active),inactive,inactive,inactive,inactive
OCCN1CCN(Cc2ccc(-c3ccc(-c4nc5ccc(F)cc5[nH]4)cc3)cc2)CC1,99% (active),33%,-5,101% (active),inactive,inactive,inactive,inactive
CC1CN=C(c2cccc(NC(=O)Nc3cccc(C4=NCC(C)N4)c3)c2)N1 (stereo not drawn),98% (active),7%,-3,94% (active),inactive,inactive,inactive,inactive
CCCCCCCOc1ccc(NC(=O)Nc2ccc(Cn3ncc(N4CCCNCC4)c(Cl)c3=O)cc2)cc1,28%,60% (active),2,87% (active),inactive,inactive,inactive,inactive
COc1cc(C(=O)Nc2cccc(-c3cn4cccc(C)c4n3)c2)cc(OC)c1OC,77% (active),-3%,-1,99% (active),inactive,inactive,inactive,inactive
COc1ccc2nccc([C@@H](O)CN3CCC(NCc4ccc5c(c4)sc(=O)n5C)CC3)c2c1,72% (active),10%,-6,100% (active),inactive,inactive,inactive,inactive
COc1ccc2nccc([C@@H](O)CN3CCC(NCc4cc5oc(=O)n(C)c5cc4F)CC3)c2c1,72% (active),-3%,-2,99% (active),inactive,inactive,inactive,inactive
Cc1ccc(F)c(OC2CCN(c3ccc(C(=O)NC4CC4)cn3)CC2)c1,72% (active),10%,-2,92% (active),inactive,inactive,inactive,inactive
